YB-1 expression: YB-1 expression inhibition; U2OS, qRT-PCR YB-1 vs CDIP delta delta Cp, 16 h; stronger effect = higher value; zero = DMSO, each unit about twofold; delta delta Cp (YB-1 minus CDIP) (test concentration not listed); 0.37% of 30,000 active;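 active = delta delta Cp rounded down to an integer at or above 3, about 3 SD of DMSO wells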;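 also: higher means less YB-1 transcript or more CDIP transcript relative to DMSO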
ROS inducer: cancer cell ROS induction. ROS induction (% of piperlongumine), % at 10 µM. U2OS ROS induction, H2DCF-DA fluorescence. AID 624156. 2% of 46,000 active; in the data active = ROS induction above about 79%, passing the limit was not always enough
Hits are given with their value; n = inactive; x = no result given. In the library only some 2.1% were active in any assay of this set; here they are far more common.

SMILES	YB-1 expression	ROS inducer
O=c1[nH]c(CSc2nnc(-c3ccccc3)n2C2CCCCC2)nc2ccccc12	x	n
C[C@H](CO)N1C[C@H](C)[C@@H](CN(C)Cc2ccc(-c3ccccc3)cc2)Oc2ccc(NC(=O)c3ccncc3)cc2C1=O	n	n
O=C(Cn1cnc2c(oc3ccccc32)c1=O)Nc1ccccc1F	x	n
CC(=O)C(C#N)C(=O)Nc1ccc(OC(F)(F)F)cc1 (stereo unspecified)	n	n
C[C@H](CO)N1C[C@H](C)[C@H](CN(C)C(=O)Nc2ccc3c(c2)OCO3)Oc2c(NC(=O)Nc3ccc(C(F)(F)F)cc3)cccc2C1=O	n	n
CC1CCCC(NC(=O)CNC(=S)N(Cc2ccc(F)cc2)C2CCCCC2)C1C (stereo unspecified)	x	n
COc1ccc(OC)c(NC(=O)CSc2nc(-c3ccccc3)nc3c2COC(C)(C)C3)c1	x	77
CC(C)CCN1CC(C(=O)NC2CCCCCC2)CC1=O (stereo unspecified)	x	n
COc1ccc(NC(=O)N(C)C[C@@H]2Oc3c(cccc3N(C)C)C(=O)N([C@H](C)CO)C[C@H]2C)cc1	n	n
CCOC(=O)CSc1nc(N)c2c3c(sc2n1)COC(C)(C)C3	x	n
N#Cc1ccccc1CSc1nnc(CN2CCOCC2)n1-c1ccccc1	x	n
CC1(C)CC[C@]2(C(=O)O)CC[C@]3(C)C(=CCC4[C@@]5(C)CC[C@H](O[C@@H]6O[C@H](CO)[C@@H](O)[C@H](O)[C@H]6O)C(C)(C)C5CC[C@]43C)[C@@H]2C1 (stereo partly specified)	n	n
C[C@@H]1CN([C@H](C)CO)C(=O)c2cc(NC(=O)Cc3ccccc3)ccc2O[C@H]1CN(C)Cc1ccc(-c2ccccc2)cc1	n	100
Cc1ccc(C(=O)CSc2nc(C)nc3sc4c(c23)CCCC4)cc1	x	n
C[C@@H]1CN([C@H](C)CO)C(=O)c2cccc(N(C)C)c2O[C@H]1CN(C)Cc1ccc2c(c1)OCO2	n	n
C[C@@H]1O[C@@H](O[C@H]2[C@H](O[C@H]3CC[C@@]4(C)C(CC[C@]5(C)C4CC=C4C6CC(C)(C)CC[C@]6(C(=O)O[C@@H]6O[C@H](CO[C@@H]7O[C@H](CO)[C@@H](O[C@@H]8O[C@@H](C)[C@H](O)[C@@H](O)[C@H]8O)[C@H](O)[C@H]7O)[C@@H](O)[C@H](O)[C@H]6O)CC[C@]45C)[C@]3(C)CO)OC[C@H](O)[C@@H]2O)[C@H](O)[C@H](O)[C@H]1O (stereo partly specified)	n	n
C=C1C(=O)O[C@@H]2/C=C(\CO)CCC/C(C)=C/[C@H](O)C12 (stereo partly specified)	n	n
CN(C)c1ccc(-c2nc3ccc4ccccc4c3c3c2CCC3)cc1	n	n
C[C@@H]1CCCCO[C@H](CN(C)C(=O)CCCN(C)C)[C@@H](C)CN([C@H](C)CO)C(=O)c2cc(NC(=O)NC3CCCCC3)ccc2O1	n	n
O=C(COc1ccc(I)cc1)Nc1ccc([N+](=O)[O-])cc1O	x	n
O=c1c2nnn(Cc3ccc(F)cc3)c2ncn1Cc1ccc(F)cc1	x	n
Cc1ccc(-n2c(=O)c(C#N)cc3c(=O)n4ccccc4nc32)cc1	x	n
C[C@@H]1CN([C@H](C)CO)C(=O)c2cc(NS(C)(=O)=O)ccc2O[C@@H]1CN(C)S(=O)(=O)c1ccccc1	n	102
C[C@@H]1CN([C@@H](C)CO)C(=O)c2cccc(N(C)C)c2O[C@@H]1CN(C)Cc1ccc2c(c1)OCO2	11.6	n
COc1ccc(NC(=O)c2ccccc2NC(=O)COc2ccc([N+](=O)[O-])cc2)cc1	x	n
SMILES	YB-1 expression	ROS inducer
C=C1C(=O)O[C@@H]2/C=C(/CO)CC/C=C(/C)C[C@H](OC(=O)C(C)CO)[C@@H]12 (stereo partly specified)	n	154
CCCc1c(-c2ccccc2)nc2sc3c(c2c1N)CCCCC3	x	168.6
Cc1ccc(S(=O)(=O)N(C)C[C@@H]2Oc3ccc(NS(=O)(=O)c4cccs4)cc3CC(=O)N([C@H](C)CO)C[C@H]2C)cc1	n	95
CN(C)CCCNC(=O)[C@@]1(c2ccc([N+](=O)[O-])cc2)CC(=O)N(C2CCCCC2)[C@@H]1c1ccc(CO)cc1I	n	n
CC(C)CCNC(=O)c1ccc(N2CCCC2=O)cc1	x	n
Cc1cc(C(=O)Nc2cccc3c2O[C@H](CN(C)Cc2ccc(Oc4ccccc4)cc2)[C@@H](C)CN([C@@H](C)CO)C3=O)n(C)n1	n	123.6

Source: PubChem BioAssay (Broad Institute)
